# Screens deposited in PubChem BioAssay by ICCB-Longwood Screening Facility, Harvard Medical School.
# The list is not random: actives were taken first. Their share in the collection is about 1.4%.
# Mtb MenB inh: inhibitors of Mycobacterium tuberculosis MenB enzyme | P9WNP5 | MenB enzyme assay, absorbance read-out | inhibition, % (concentration not given with the values) | hit rate 0.43% among 100,000; in the data active means inhibition above about 21%, passing the limit was not always enough
# AID504770: growth inhibitors of E. coli YBA685 in a screen for V. cholerae RctB (chromosome II replication) inhibitors. z-score (concentration not given with the values). E. coli YBA685 rctB-dependent plasmid, OD600 growth, 3 h; hits give low values. hit rate 0.27% among 130,000. AID 504770; in the data active means z-score below about -2, passing the limit was not always enough
# Polio RdRp inh: inhibitors of poliovirus RNA polymerase binding and polymerization; poliovirus polymerase elongation, fluorescence polarization; hits give low values; hit rate 0.66% among 150,000; P03300; % elongation, % (compound at 16.7 µg/mL); in the data active means % elongation below about 90%
# Target sequence (P03300 1749-2209 limits assumed): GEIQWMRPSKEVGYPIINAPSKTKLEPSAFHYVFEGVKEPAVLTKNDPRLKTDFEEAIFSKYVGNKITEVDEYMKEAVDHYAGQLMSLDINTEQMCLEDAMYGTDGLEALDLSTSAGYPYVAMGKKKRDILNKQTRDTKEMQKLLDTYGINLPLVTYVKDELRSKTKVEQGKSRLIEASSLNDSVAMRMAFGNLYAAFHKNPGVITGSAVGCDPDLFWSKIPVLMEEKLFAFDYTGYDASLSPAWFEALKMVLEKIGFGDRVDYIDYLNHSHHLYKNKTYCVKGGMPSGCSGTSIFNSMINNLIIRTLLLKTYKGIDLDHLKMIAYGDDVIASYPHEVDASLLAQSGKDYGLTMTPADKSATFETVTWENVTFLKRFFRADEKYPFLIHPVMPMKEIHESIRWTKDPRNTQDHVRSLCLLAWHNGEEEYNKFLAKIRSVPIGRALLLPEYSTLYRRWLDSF
# MbtI inh: inhibitors of Mycobacterium tuberculosis siderophore enzyme MbtI | P9WFX0 | purified MbtI enzyme, fluorescence intensity read-out | inhibition, % (test concentration not listed) | hit rate 0.89% among 100,000 | AID 493033; in the data active means inhibition mostly above about 56%, no sharp cut-off; inactive means mostly below about 77%
# * marks the source's active call; other numbers are inactive results; i = inactive; . = not tested or not shown.
SMILES,Mtb MenB inh,AID504770,Polio RdRp inh,MbtI inh
CC1CCN(C(=O)c2ccc(Br)cc2)CC1,36*,1.1,102,4
CC(OC(=O)c1cccn1C)C(=O)Nc1ccc(Cl)cc1 (stereo not drawn),-14,0.15,113,-4
O=C(COC(=O)c1ccccc1NCc1ccco1)c1ccc2[nH]c(=O)[nH]c2c1,1,0.9,44*,-196
O=c1c(Br)cccc(Br)c1O,-169,-3.5*,105,39
CC1=NN(c2ccccc2)C(=S)/C1=C\N1CCCCC1,-40,0.75,104,98*
O=C(OCC(=O)N1CCc2ccccc2C1)c1ccccc1,-23,-0.45,84*,3
N#Cc1c(-c2ccccc2)no[n+]1[O-],11,.,93*,0
O=S(=O)(/N=c1/cc(-c2ccccc2)ss1)c1ccccc1,-2,-0.3,100,.
O=S(=O)(c1ccc2oc(=S)n(CN3CCOCC3)c2c1)N1CCOCC1,-2,-0.3,62*,77
CCCCC1(O)CCN(Cc2ccccc2)CC1,.,-0.45,.,.
Cc1ccc(Oc2cc(C#N)c3ccccc3n2)cc1C,.,-0.9,105,4
Nc1ccc(N2CCOCC2)c(N)c1,-43,0.25,56*,35
CCOC(=O)c1nn(-c2ccc(OC)cc2)c(=O)c2c(N)scc12,-4,0.15,97,54*
Cc1cc(C)c(Nc2nn3c(=O)c4cc5c(cc4nc3s2)OCO5)c(C)c1,.,.,87*,.
O=C1c2ccccc2C(=O)c2c1ccc(O)c2O,3,0.5,98,0
CCCn1c(SCC(=O)N=c2sc3ccccc3n2C)nc2ccccc21,-11,-1.1,102,-6
CCO/C=C1\C(=O)N(Cc2ccccc2)C(=O)c2ccccc21,.,1.1,62*,-5
Cc1cc(C)c(O)c(N)c1,7,0.4,105,101*
COc1ccc(S(=O)(=O)N2CCC(NC(=O)c3ccccc3)CC2)cc1,33*,1.4,102,0
O=C1CN(/N=C/c2ccc([N+](=O)[O-])o2)C(=O)N1,-6,-2.3*,99,12
CCCOC(=O)c1c(NC(=O)C(C)Sc2nc(-c3ccccc3)cc(C(F)(F)F)n2)sc(C(=O)N(C)C)c1C (stereo not drawn),.,.,99,.
Cc1cc(C)c(NC(=O)CSc2nc(=O)n(Cc3ccco3)c3c2CCC3)c(C)c1,.,.,108,.
O=C(CSc1nc2ccccc2c(=O)[nH]1)c1ccc(O)cc1O,6,-0.4,104,82*
CNC(=O)CSc1nnc(-c2ccco2)n1CC1CCCO1 (stereo not drawn),43*,1.4,100,3
CC1OS(=O)OC1(c1ccccc1)c1ccccc1 (stereo not drawn),-16,-1.3,89*,.
SMILES,Mtb MenB inh,AID504770,Polio RdRp inh,MbtI inh
CCn1cc(C(=O)NN)c(=O)c2cc(F)c(N3CCCC3)cc21,0,-0.75,102,-10
N#Cc1ccccc1N1C(=O)c2ccccc2S1(=O)=O,.,-0.7,.,.
N#Cc1cc2c(nc1SCC(=O)N1CCCCC1)CCCC2,-6,-0.05,100,-36
C=C(C)c1ccccc(=O)c1O,.,-5*,.,.
CCn1cc(C(=O)O)c(=O)c2cc(F)c(N3CCN(C(=O)c4ccccc4F)CC3)cc21,-7,-3.8*,100,40
O=C(O)C(=O)/C=C(\O)c1ccccc1,.,1.1,.,.
Cc1noc(C)c1COc1cccc(C(=O)N2CCc3ccccc32)c1,-17,-2.5*,106,-2
COC(=O)CSc1nc(C)cc(N2CCOCC2)n1,-42,-0.8,104,4
CCOC(=O)C1=CN(C)C=C(C(=O)OCC)C1c1cccc(OCc2ccccc2)c1,-47,-0.25,101,-11
COc1cc2c(c(O)c1OC)CC(=O)CCC2,.,-0.1,100,-9
NC(N)=N/N=C/c1ccc(O)c(Cl)c1,-22,0,102,-5
O=C(NCc1ccccc1)/C(=C\c1ccccc1)NC(=O)c1ccccc1,-13,-0.1,104,-8
CC(C)(C)c1nc(N2CCN(C(=O)c3ccco3)CC2)c2nnn(Cc3ccccc3Cl)c2n1,24*,0.85,103,23
COc1ccc(OC)c(S(=O)(=O)Nc2cccc(-c3ccc(N4CCCCC4)nn3)c2)c1,.,.,85*,.
CN(C)Cc1ccccc1CN,-17,-3.7*,107,-3
CC(NC(=O)/C=C/c1ccccc1Cl)c1ccccc1 (stereo not drawn),-8,-0.85,101,3
CCC(=O)NC(=S)c1c(C)nc2sccn12,-222,-0.65,57*,15
Nn1c(COc2ccccc2)n[nH]c1=S,-71,-0.75,80*,95*
Nc1c(C(=O)NC2CCCCC2)sc(=S)n1-c1ccccc1,9,0.35,97,56*
O=C1C=CC(=NS(=O)(=O)c2cccs2)C=C1,.,-1.2,.,.
CN1C(=O)N(C)C(=O)C(CC(=O)N2CCCc3ccccc32)(CC(=O)N2CCCc3ccccc32)C1=O,-1,-0.1,100,-10
CCCCNC(=O)C1CCN(Cc2ccccc2OCC)CC1,-3,-4.9,102,-1
CCn1c(-c2ccccc2)csc1=Nc1ccc2[nH]c(=O)[nH]c2c1,-47,-0.75,103,0
O=C(O)/C=C1\OC(=O)c2ccccc21,-6,-0.35,106,-1
CCCN1CCCc2cc(CN)ccc21,-77,-0.5,26*,31
SMILES,Mtb MenB inh,AID504770,Polio RdRp inh,MbtI inh
CCOc1ccccc1C1C(C#N)=C(SC)NC(=O)C1C(=O)OC (stereo not drawn),.,0.7,.,.
S=c1[nH]nc(CNc2cccc(Cl)c2)o1,-26,-1.5,100,84*
O=C(CSc1nnc(Cc2ccccc2)o1)c1ccccc1,7,-0.35,102,-6
C=CCn1c(C)c(/C=C/C2=CCN(C)CC2)c2ccccc21,-168,-0.5,78,79
CCOc1ccc(CCNC(=O)Nc2cn(C)c(=O)c3ccccc23)cc1OCC,-12,-0.15,101,-7
O=C(/C=C/c1ccccc1)Oc1nc2ccccc2s1,3,0.3,85*,.
O=C(Cc1ccc2c(c1)OCCO2)NCc1ccco1,7,1.4,.,28
CNC(=O)c1ccc(CN2CCc3ccccc3C2)cc1,27*,-0.35,102,0
Cc1ccc(S(=O)(=O)NCCSc2cc(C(F)(F)F)nc3ccccc23)cc1,1,0.4,103,-1
CCC(N)C12CC3CC(CC(C3)C1)C2 (stereo not drawn),0,0.95,86*,.
C=CCn1c(SC(C)C)nc2sc3c(c2c1=O)CCCC3,-8,-0.15,102,-10
CN(C)C(=O)CN1CCNCC1,-16,2,107,94
O=c1c[n+]([O-])c2ccccc2n1OCc1ccccn1,-49,2,103,-8
O=C(O)CCC(=O)c1ccc(Br)cc1,.,-3.1*,90*,-11
COc1ccc(O)c(C=Nc2ccccc2)c1,.,0.05,101,-11
CCOC(=O)C1CCC(CNC(=O)N2CCSc3ncccc32)CC1 (stereo not drawn),-9,0.05,102,2
CC(C)n1c(SCC(=O)Nc2ccccc2)nc2ccccc2c1=O,-8,0.75,97,-5
